Test results published in PubChem BioAssay (NCI).
The panel holds about 83,000 compounds, 20% with a hit somewhere; the sample as a whole holds those more often.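 Testing used 96-well plates and a 48-hour single-concentration exposure. Example: -40 means 40% of the starting cells died.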 Calls of active or inactive are those of the source. How the source made its calls: active means growth percent below 10; inactive means the rest.

How the values were obtained:
Assay in all cases: NCI-60 one-dose screen, 48 h (100 = growth as untreated, 0 = no growth, -100 = all killed)
Conditions in all cases: 10 µM unless noted
SK-MEL-2 melanoma = test system: SK-MEL-2 melanoma
EKVX NSCLC = test system: EKVX NSCLC
SN12C renal = test system: SN12C renal
UO-31 renal = test system: UO-31 renal
TK-10 renal = test system: TK-10 renal
ACHN renal = test system: ACHN renal
CAKI-1 renal = test system: CAKI-1 renal
A498 renal = test system: A498 renal
CCRF-CEM leukemia = test system: CCRF-CEM leukemia
MOLT-4 leukemia = test system: MOLT-4 leukemia
SR leukemia = test system: SR leukemia
OVCAR-8 ovarian = test system: OVCAR-8 ovarian
OVCAR-5 ovarian = test system: OVCAR-5 ovarian
OVCAR-4 ovarian = test system: OVCAR-4 ovarian
SK-OV-3 ovarian = test system: SK-OV-3 ovarian
OVCAR-3 ovarian = test system: OVCAR-3 ovarian
HS 578T breast = test system: HS 578T breast
NCI/ADR-RES ovarian = test system: NCI/ADR-RES ovarian
IGROV1 ovarian = test system: IGROV1 ovarian

Measured: growth

C=CCc1cc(C)ccc1NC(C(=O)NCC(=O)OC)c1ccccc1 (stereo unspecified)
inactive: SK-MEL-2 melanoma 96.4% | EKVX NSCLC 93.9% | SN12C renal 91.4% | UO-31 renal 80.6% | TK-10 renal 106% | ACHN renal 98.5% | CAKI-1 renal 88.1% | A498 renal 94.6% | CCRF-CEM leukemia 105% | MOLT-4 leukemia 97.1% | SR leukemia 95% | OVCAR-8 ovarian 100% | OVCAR-5 ovarian 86.7% | OVCAR-4 ovarian 105% | SK-OV-3 ovarian 91.2% | OVCAR-3 ovarian 105% | HS 578T breast 106% | NCI/ADR-RES ovarian 92.7%

Cc1cccc(NCc2cn(-c3ccc(C(=O)O)cc3)nc2-c2ccc(C(=O)O)cc2)n1
inactive: SK-MEL-2 melanoma 120% | EKVX NSCLC 102% | SN12C renal 101% | UO-31 renal 88% | TK-10 renal 102% | ACHN renal 103% | CAKI-1 renal 95.7% | A498 renal 95.5% | CCRF-CEM leukemia 104% | MOLT-4 leukemia 105% | SR leukemia 111% | OVCAR-8 ovarian 110% | OVCAR-5 ovarian 95.2% | OVCAR-4 ovarian 105% | SK-OV-3 ovarian 110% | IGROV1 ovarian 105% | OVCAR-3 ovarian 106% | HS 578T breast 96.9% | NCI/ADR-RES ovarian 108%

O=c1c2cc(F)ccc2sc2c(NCCN3CCOCC3)nc3ccccc3c12
inactive: SK-MEL-2 melanoma 110% | EKVX NSCLC 91.6% | SN12C renal 72.8% | UO-31 renal 42% | TK-10 renal 79.2% | ACHN renal 64.7% | CAKI-1 renal 33.2% | A498 renal 58.3% | CCRF-CEM leukemia 57% | MOLT-4 leukemia 52.1% | SR leukemia 28.3% | OVCAR-8 ovarian 81.4% | OVCAR-5 ovarian 89.5% | OVCAR-4 ovarian 67.5% | SK-OV-3 ovarian 85% | IGROV1 ovarian 74.6% | OVCAR-3 ovarian 76.8% | HS 578T breast 63.3% | NCI/ADR-RES ovarian 72.5%

Cc1ccc(-c2nc(N3CCN(CC(=O)Nc4ccc(Cl)cc4)CC3)c3ccccc3n2)cc1
inactive: SK-MEL-2 melanoma 103% | EKVX NSCLC 85.4% | SN12C renal 90.4% | UO-31 renal 64.1% | TK-10 renal 104% | ACHN renal 98.3% | CAKI-1 renal 85.2% | A498 renal 51.4% | CCRF-CEM leukemia 88.9% | MOLT-4 leukemia 62.1% | SR leukemia 79.1% | OVCAR-8 ovarian 92.3% | OVCAR-5 ovarian 93.9% | OVCAR-4 ovarian 96.2% | SK-OV-3 ovarian 94.3% | IGROV1 ovarian 96.3% | OVCAR-3 ovarian 97.8% | HS 578T breast 92.6% | NCI/ADR-RES ovarian 84.5%

NCCCNc1nc2ccccc2c2c(=O)c3cccc(F)c3sc12
active: ACHN renal 8.21% | CAKI-1 renal 1.7% | CCRF-CEM leukemia 9.26% | MOLT-4 leukemia -14.7% | SR leukemia -16.7%
inactive: SK-MEL-2 melanoma 94.6% | EKVX NSCLC 60.4% | SN12C renal 43.4% | UO-31 renal 16.4% | TK-10 renal 54.2% | A498 renal 29.4% | OVCAR-8 ovarian 29% | OVCAR-5 ovarian 66.9% | OVCAR-4 ovarian 26.2% | SK-OV-3 ovarian 58.5% | IGROV1 ovarian 32.5% | OVCAR-3 ovarian 18.5% | HS 578T breast 52.4% | NCI/ADR-RES ovarian 30.3%

Cc1c(C(=O)NCCN2CCOCC2)cn2ncnc(Oc3ccc(NC(=O)Nc4ccc(Cl)c(C(F)(F)F)c4)cc3)c12
active: SK-MEL-2 melanoma -20.8% | A498 renal -5.16% | CCRF-CEM leukemia 9.09% | MOLT-4 leukemia -3.35% | SR leukemia 1.03% | HS 578T breast -23.8%
inactive: EKVX NSCLC 25.2% | SN12C renal 21.2% | UO-31 renal 52.7% | TK-10 renal 32.2% | ACHN renal 13.6% | CAKI-1 renal 30.3% | OVCAR-8 ovarian 33% | OVCAR-5 ovarian 53.3% | OVCAR-4 ovarian 31.7% | SK-OV-3 ovarian 30.6% | IGROV1 ovarian 39.3% | OVCAR-3 ovarian 16% | NCI/ADR-RES ovarian 82.1%

CCOC(=O)Nc1ccc(-c2nc(-c3cccc(OC)c3)c(-c3ccnc(Br)c3)[nH]2)cc1
active: SR leukemia 9.48% | HS 578T breast -5.11%
inactive: SK-MEL-2 melanoma 38.3% | EKVX NSCLC 30.1% | SN12C renal 48.9% | UO-31 renal 16.3% | TK-10 renal 71.4% | ACHN renal 24.3% | CAKI-1 renal 32.7% | A498 renal 22.4% | CCRF-CEM leukemia 16.7% | MOLT-4 leukemia 14.3% | OVCAR-8 ovarian 29.4% | OVCAR-5 ovarian 66.9% | OVCAR-4 ovarian 33.6% | SK-OV-3 ovarian 67.3% | IGROV1 ovarian 45.2% | OVCAR-3 ovarian 33.3% | NCI/ADR-RES ovarian 27.6%

Nc1nn(C(=O)Nc2ccc(Cc3ccccc3)cc2)c2ccc(Cl)cc12
inactive: SK-MEL-2 melanoma 68.7% | EKVX NSCLC 70% | SN12C renal 64.2% | UO-31 renal 43.5% | TK-10 renal 79.7% | ACHN renal 39.9% | CAKI-1 renal 44% | A498 renal 106% | CCRF-CEM leukemia 74% | MOLT-4 leukemia 25.6% | SR leukemia 71.7% | OVCAR-8 ovarian 72.5% | OVCAR-5 ovarian 55.7% | OVCAR-4 ovarian 54.3% | SK-OV-3 ovarian 91% | IGROV1 ovarian 76.2% | OVCAR-3 ovarian 76.7% | HS 578T breast 92.1% | NCI/ADR-RES ovarian 67%

COc1ccc2[nH]c(-c3ccccc3)c(/C=C(\C#N)S(=O)(=O)c3ccccc3)c2c1
active: SR leukemia 2.79%
inactive: SK-MEL-2 melanoma 87% | EKVX NSCLC 56.7% | SN12C renal 67% | UO-31 renal 70.2% | TK-10 renal 92.4% | ACHN renal 71.6% | CAKI-1 renal 76.6% | A498 renal 57.2% | CCRF-CEM leukemia 36.2% | MOLT-4 leukemia 17.4% | OVCAR-8 ovarian 60.7% | OVCAR-5 ovarian 101% | OVCAR-4 ovarian 12.5% | SK-OV-3 ovarian 73.3% | IGROV1 ovarian 67% | OVCAR-3 ovarian 45.1% | HS 578T breast 67.3% | NCI/ADR-RES ovarian 30.5%

CCOC(=O)c1cn2ncnc(Oc3ccc(NC(=O)NCCN4CCN(C)CC4)c(Cl)c3)c2c1C
inactive: SK-MEL-2 melanoma 91.9% | EKVX NSCLC 66.3% | SN12C renal 65% | UO-31 renal 61.7% | TK-10 renal 97.5% | ACHN renal 80% | CAKI-1 renal 76.3% | A498 renal 77.9% | CCRF-CEM leukemia 44.3% | MOLT-4 leukemia 57.2% | OVCAR-8 ovarian 64.7% | OVCAR-5 ovarian 97.1% | OVCAR-4 ovarian 72.3% | SK-OV-3 ovarian 95.2% | IGROV1 ovarian 73.3% | OVCAR-3 ovarian 76.2% | HS 578T breast 74.3% | NCI/ADR-RES ovarian 90.8%
active: SR leukemia -13.9%

COc1ccc(-c2csc(NC(=O)N3CCN(c4cc5c(cc4F)c(=O)c(C(=O)O)cn5C4CC4)CC3)n2)cc1
inactive: EKVX NSCLC 23.1% | TK-10 renal 25.5% | CAKI-1 renal 29% | SR leukemia 15.4% | OVCAR-5 ovarian 25.5% | OVCAR-4 ovarian 18.4% | HS 578T breast 28.8% | NCI/ADR-RES ovarian 57.5%
active: SK-MEL-2 melanoma -20.4% | SN12C renal 5.86% | UO-31 renal 1.86% | ACHN renal 9.82% | A498 renal -15% | CCRF-CEM leukemia 7.96% | MOLT-4 leukemia 3.03% | OVCAR-8 ovarian 3.75% | SK-OV-3 ovarian -8.98% | OVCAR-3 ovarian -3.32%

CC1Cc2c(ncn3c(-c4ccc(F)cc4)nnc23)N(C)c2ccccc21 (stereo unspecified)
active: OVCAR-4 ovarian -66.2% | OVCAR-3 ovarian 6.26%
inactive: SK-MEL-2 melanoma 99.6% | EKVX NSCLC 32.8% | SN12C renal 19.8% | UO-31 renal 27.6% | TK-10 renal 21.8% | ACHN renal 44% | CAKI-1 renal 55.5% | A498 renal 28.3% | CCRF-CEM leukemia 49.3% | MOLT-4 leukemia 82.1% | SR leukemia 25% | OVCAR-8 ovarian 57.1% | OVCAR-5 ovarian 78% | SK-OV-3 ovarian 76.3% | HS 578T breast 26.1% | NCI/ADR-RES ovarian 41%

O=c1c2cc(C(F)(F)F)ccc2sc2c(NCCCNCCO)nc3ccccc3c12
inactive: SK-MEL-2 melanoma 84.7% | EKVX NSCLC 67.3% | SN12C renal 36.1% | UO-31 renal 23.2% | A498 renal 21.8% | OVCAR-5 ovarian 64.8% | SK-OV-3 ovarian 74.9% | IGROV1 ovarian 15%
active: TK-10 renal -0.0148% | ACHN renal 2.14% | CAKI-1 renal -67.2% | CCRF-CEM leukemia -12.5% | MOLT-4 leukemia -50.1% | SR leukemia -39.4% | OVCAR-8 ovarian -3.45% | OVCAR-4 ovarian -41.6% | OVCAR-3 ovarian -73.8% | HS 578T breast -9.58% | NCI/ADR-RES ovarian 1.68%

CN1CCN(CC(=O)N2c3cccc4cccc(c34)N(C(=O)CN3CCN(C)CC3)C2c2cn(-c3ccccc3)nc2-c2cccc([N+](=O)[O-])c2)CC1
active: SK-MEL-2 melanoma -47.6% | SN12C renal -21.5% | TK-10 renal -19.4% | ACHN renal -31.1% | CCRF-CEM leukemia -32% | MOLT-4 leukemia -11.6% | SR leukemia -17.2% | OVCAR-8 ovarian -8.45% | OVCAR-4 ovarian -21.8% | SK-OV-3 ovarian -14.4% | IGROV1 ovarian 4.75% | OVCAR-3 ovarian -57.6%
inactive: EKVX NSCLC 17.8% | UO-31 renal 26.2% | CAKI-1 renal 14.4% | A498 renal 44.6% | OVCAR-5 ovarian 20.5% | HS 578T breast 28.6% | NCI/ADR-RES ovarian 72.4%

NCCCNc1nc2ccccc2c2c(=O)c3cc(F)cc(F)c3sc12
active: UO-31 renal -95% | ACHN renal -60.3% | CCRF-CEM leukemia -6.51% | SR leukemia -35.8% | OVCAR-4 ovarian -62.3%
inactive: SK-MEL-2 melanoma 111% | EKVX NSCLC 96.8% | SN12C renal 80.8% | TK-10 renal 87.1% | CAKI-1 renal 61.1% | A498 renal 43.5% | MOLT-4 leukemia 60.7% | OVCAR-8 ovarian 69.7% | OVCAR-5 ovarian 50.9% | SK-OV-3 ovarian 83.6% | IGROV1 ovarian 77.9% | OVCAR-3 ovarian 89.7% | HS 578T breast 76.8% | NCI/ADR-RES ovarian 84%

CNC(=O)c1cc(-n2ccc3cc(NC(=O)c4ccc(N5CCOCC5)c(C(F)(F)F)c4)ccc32)ccn1
inactive: SK-MEL-2 melanoma 91.1% | EKVX NSCLC 83.9% | SN12C renal 64.3% | UO-31 renal 50.2% | TK-10 renal 86.8% | ACHN renal 61.5% | CAKI-1 renal 63.6% | A498 renal 25.9% | CCRF-CEM leukemia 30.1% | MOLT-4 leukemia 34.6% | SR leukemia 24.8% | OVCAR-8 ovarian 27.7% | OVCAR-5 ovarian 79.1% | OVCAR-4 ovarian 64.4% | SK-OV-3 ovarian 91.2% | IGROV1 ovarian 77.7% | OVCAR-3 ovarian 63.9% | HS 578T breast 47.1% | NCI/ADR-RES ovarian 45.7%
